Data as given in the supplement of paper PMC10849652.
The full data set covers some 8,800 targets. This sample favours those with a hit. About 0.5% of all pairs of compound and target were hits.

Key:
Assay in all cases: log2 fold change, soluble protein after heating vs DMSO (PISA); higher = thermal stabilisation; K562 lysate, 10 uM; active = over 0.2 and 3.5 SD of the protein, either way, in both replicates (recomputed)
[1] = compound: C=CC(=O)N1CCC[C@@H](n2nc(-c3ccc(Oc4ccccc4)cc3)c3c(N)ncnc32)C1 [ibrutinib]
How it was run: (§1)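 Values give the log-two fold change in thermal stability against solvent controls, from duplicates. Crude K562 extract at 1 mg/mL protein, made by dounce homogenisation in PBS pH 7.4 with 1 mM MgCl2, was treated with 10 μM compound for 30 min. After 3 min heating across 48°C-58°C, aliquots were pooled, adjusted to 0.5% NP-40 at 4°C and centrifuged at 21,000xg for 90 min. The supernatant was measured by TMTpro 16plex LC-MS/MS with channel sums equalised.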

[2] = compound: CC(=O)c1cnc2ccc(-c3cc(Cl)c(O)c(Cl)c3)nc2c1N[C@H]1CC[C@H](CN(C)C)CC1
How it was run: as §1

[3] = compound: CC(C)(C)Cn1c(N)nc2ccc(-c3[nH]c(C(C)(C)C)nc3-c3ccc(F)cc3)nc21 [ralimetinib]
How it was run: as §1

[4] = compound: CC(C)(O)CC(=O)NCCn1ccc2ncnc(Nc3ccc(Oc4cccc(C(F)(F)F)c4)c(Cl)c3)c21
How it was run: as §1

[5] = compound: CC(C)C1=C2N=C(C=C(N2N=C1)NCC3=CC=CC=C3)NCCCCCCN
How it was run: as §1

[6] = compound: CC1=C(C(CC(=O)N1)C2=CC=C(C=C2)C(F)(F)F)C(=O)NC3=C(C=C4C(=C3)C=NN4)F
How it was run: as §1

[7] = compound: CC1=C(C2=C(C=C1)C(=O)C3=CC=CC=C3N2CCCN)C
How it was run: as §1

[8] = compound: CC1=C(C=C(C=C1)NC(=O)C2=CC(=CC=C2)C(C)(C)C#N)NC3=CC4=C(C=C3)N=CN(C4=O)C
How it was run: as §1

[9] = compound: CC1=C(C=C(C=C1)NC(=O)C2=CC(=CC=C2)N(C)C)NC(=O)C3=CC=C(C=C3)O
How it was run: as §1

[10] = compound: CC1=CC=C(C=C1)SC2=C3C=C(SC3=CN=C2)C(=O)N
How it was run: as §1

Measured: log2 fold change

OSBP (UniProt P22059)
inactive: [1] -0.007 | [2] 0.003 | [3] -0.019 | [4] -0.007 | [5] -0.19 | [6] 0.018 | [7] 0.04 | [8] -0.103 | [9] 0.011 | [10] -0.003

NAA38 isoform 2 (UniProt Q9BRA0)
Sequence of UniProt Q9BRA0 (Q9BRA0 whole entry, looked up): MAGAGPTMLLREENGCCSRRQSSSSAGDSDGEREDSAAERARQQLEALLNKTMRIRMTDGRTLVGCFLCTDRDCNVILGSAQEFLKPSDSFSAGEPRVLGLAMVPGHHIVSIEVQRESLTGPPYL
inactive: [1] 0.015 | [2] -0.012 | [3] -0.02 | [4] -0.015 | [5] -0.014 | [6] 0.052 | [7] -0.017 | [8] -0.028 | [9] 0.022 | [10] -0.029

NEBL isoform 2 (UniProt O76041)
Sequence of UniProt O76041 (O76041 whole entry, looked up): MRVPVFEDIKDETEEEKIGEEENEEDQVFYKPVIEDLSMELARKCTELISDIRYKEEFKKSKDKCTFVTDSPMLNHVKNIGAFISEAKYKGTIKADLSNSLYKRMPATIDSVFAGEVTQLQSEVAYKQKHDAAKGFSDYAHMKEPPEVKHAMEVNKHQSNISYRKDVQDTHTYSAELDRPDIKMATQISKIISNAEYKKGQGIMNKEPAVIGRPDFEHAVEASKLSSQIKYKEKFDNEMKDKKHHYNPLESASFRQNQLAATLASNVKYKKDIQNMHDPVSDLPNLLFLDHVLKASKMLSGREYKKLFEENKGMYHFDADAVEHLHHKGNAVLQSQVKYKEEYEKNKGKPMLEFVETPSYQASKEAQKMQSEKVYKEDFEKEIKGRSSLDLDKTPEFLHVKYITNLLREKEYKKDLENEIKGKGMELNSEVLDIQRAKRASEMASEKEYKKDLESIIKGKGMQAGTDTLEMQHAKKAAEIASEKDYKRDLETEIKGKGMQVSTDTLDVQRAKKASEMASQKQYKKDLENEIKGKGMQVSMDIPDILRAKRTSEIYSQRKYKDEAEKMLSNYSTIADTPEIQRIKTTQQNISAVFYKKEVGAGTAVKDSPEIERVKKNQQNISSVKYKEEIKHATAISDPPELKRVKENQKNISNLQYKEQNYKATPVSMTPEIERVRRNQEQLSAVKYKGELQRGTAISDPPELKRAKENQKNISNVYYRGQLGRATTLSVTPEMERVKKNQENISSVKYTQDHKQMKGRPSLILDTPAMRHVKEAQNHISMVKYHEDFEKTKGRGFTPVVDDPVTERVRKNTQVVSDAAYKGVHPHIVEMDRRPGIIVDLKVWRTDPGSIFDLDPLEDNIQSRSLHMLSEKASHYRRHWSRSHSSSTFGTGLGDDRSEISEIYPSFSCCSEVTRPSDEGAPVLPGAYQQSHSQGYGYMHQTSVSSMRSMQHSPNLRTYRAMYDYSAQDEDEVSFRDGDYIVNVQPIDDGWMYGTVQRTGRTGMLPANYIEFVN
inactive: [1] -0.04 | [2] 0.015 | [3] -0.038 | [4] 0.027 | [5] 0.027 | [6] -0.012 | [7] -0.028 | [8] 0 | [9] 0.011 | [10] -0.013

NUSAP1 (UniProt Q9BXS6)
inactive: [1] -0.003 | [2] -0.022 | [3] 0.023 | [4] -0.014 | [5] -0.006 | [6] -0.02 | [7] -0.017 | [8] -0.004 | [9] 0.016 | [10] -0.023

NCAPH2 (UniProt Q6IBW4)
inactive: [1] -0.033 | [2] -0.01 | [3] 0.066 | [4] -0.091 | [5] 0.028 | [6] -0.017 | [7] 0 | [8] 0.01 | [9] 0.055 | [10] 0.011

NUMBL (UniProt Q9Y6R0)
Sequence of UniProt Q9Y6R0 (Q9Y6R0 whole entry, looked up): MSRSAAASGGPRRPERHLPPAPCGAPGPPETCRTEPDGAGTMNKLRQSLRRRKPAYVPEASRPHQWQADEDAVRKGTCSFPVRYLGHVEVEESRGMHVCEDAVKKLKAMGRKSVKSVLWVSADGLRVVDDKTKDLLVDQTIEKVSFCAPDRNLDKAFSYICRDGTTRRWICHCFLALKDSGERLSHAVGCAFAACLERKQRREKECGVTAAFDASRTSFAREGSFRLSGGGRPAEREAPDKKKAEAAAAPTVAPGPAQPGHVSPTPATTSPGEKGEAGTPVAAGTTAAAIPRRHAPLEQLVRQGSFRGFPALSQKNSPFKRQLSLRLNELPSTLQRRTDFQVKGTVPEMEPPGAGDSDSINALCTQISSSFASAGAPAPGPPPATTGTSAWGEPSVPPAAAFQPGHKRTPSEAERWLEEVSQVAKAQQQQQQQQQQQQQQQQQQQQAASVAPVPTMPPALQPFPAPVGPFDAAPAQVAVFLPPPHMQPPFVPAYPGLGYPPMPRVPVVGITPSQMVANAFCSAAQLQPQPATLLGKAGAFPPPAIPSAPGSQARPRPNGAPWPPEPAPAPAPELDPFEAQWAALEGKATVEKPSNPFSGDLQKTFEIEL
inactive: [1] 0.047 | [2] -0.023 | [3] -0.009 | [4] 0.028 | [5] 0.07 | [6] 0.071 | [7] -0.081 | [8] 0.076 | [9] 0.058 | [10] -0.008

NUMB (UniProt P49757)
inactive: [1] 0.03 | [2] 0.005 | [3] 0.021 | [4] -0.055 | [5] 0.003 | [6] -0.007 | [7] -0.015 | [8] 0.081 | [9] 0.004 | [10] -0.005

NFKBIB (UniProt Q15653)
inactive: [1] -0.034 | [2] -0.037 | [3] 0.048 | [4] -0.008 | [5] -0.029 | [6] -0.012 | [7] 0 | [8] 0.033 | [9] 0.06 | [10] -0.037

OPA1 isoform 2 (UniProt O60313)
inactive: [1] -0.001 | [2] 0.006 | [3] -0.004 | [4] -0.036 | [5] -0.035 | [6] 0.031 | [7] 0.026 | [8] 0.024 | [9] 0.046 | [10] 0.02

MYO1D (UniProt O94832)
inactive: [1] -0.016 | [2] -0.012 | [3] 0.04 | [4] 0.003 | [5] 0.018 | [6] -0.021 | [7] -0.009 | [8] -0.014 | [9] 0.01 | [10] 0.031

MTHFD1L (UniProt B7ZM99)
inactive: [1] -0.034 | [2] -0.014 | [3] 0.004 | [4] 0.011 | [5] -0.007 | [6] -0.005 | [7] -0.006 | [8] 0.033 | [9] 0.02 | [10] -0.023

MTMR6 (UniProt Q9Y217)
inactive: [1] 0.011 | [2] -0.02 | [3] 0.041 | [4] 0.026 | [5] 0.043 | [6] -0.044 | [7] 0.006 | [8] 0.121 | [9] 0.011 | [10] -0.006

MTA2 (UniProt O94776)
Sequence of UniProt O94776 (O94776 whole entry, looked up): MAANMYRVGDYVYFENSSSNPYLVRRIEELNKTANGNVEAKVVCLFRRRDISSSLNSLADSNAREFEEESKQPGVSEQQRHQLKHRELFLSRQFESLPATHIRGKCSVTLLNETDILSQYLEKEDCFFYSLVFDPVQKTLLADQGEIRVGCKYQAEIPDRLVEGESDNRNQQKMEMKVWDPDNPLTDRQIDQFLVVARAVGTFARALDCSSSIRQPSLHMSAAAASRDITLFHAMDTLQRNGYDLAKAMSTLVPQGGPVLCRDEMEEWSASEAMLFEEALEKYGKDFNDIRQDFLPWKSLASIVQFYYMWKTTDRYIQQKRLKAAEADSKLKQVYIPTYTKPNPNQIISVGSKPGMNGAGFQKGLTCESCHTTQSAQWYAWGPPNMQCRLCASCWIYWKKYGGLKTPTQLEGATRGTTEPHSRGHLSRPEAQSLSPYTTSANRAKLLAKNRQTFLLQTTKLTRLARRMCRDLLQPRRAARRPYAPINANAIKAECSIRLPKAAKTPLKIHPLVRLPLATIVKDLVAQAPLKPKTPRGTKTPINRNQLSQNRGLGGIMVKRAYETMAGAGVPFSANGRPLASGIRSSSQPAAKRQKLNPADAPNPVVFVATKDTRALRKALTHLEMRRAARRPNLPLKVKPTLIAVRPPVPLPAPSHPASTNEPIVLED
inactive: [1] -0.014 | [2] -0.023 | [3] 0.03 | [4] 0.021 | [5] 0.032 | [6] 0.011 | [7] 0.018 | [8] -0.008 | [9] 0.043 | [10] -0.009

NIT2 (UniProt Q9NQR4)
inactive: [1] 0.026 | [2] 0.014 | [3] -0.038 | [4] -0.041 | [5] 0.014 | [6] 0.017 | [7] 0.014 | [8] 0.017 | [9] 0.019 | [10] 0

MT-CYB (UniProt P00156)
inactive: [1] 0.133 | [2] -0.055 | [3] 0.001 | [4] -0.064 | [5] -0.094 | [6] 0.03 | [7] -0.107 | [8] 0.039 | [9] -0.093 | [10] 0.198

MYH11 isoform 2 (UniProt P35749)
inactive: [1] -0.051 | [2] -0.011 | [3] -0.094 | [4] -0.043 | [5] 0.013 | [6] -0.019 | [7] -0.007 | [8] -0.043 | [9] 0 | [10] -0.004

NBN (UniProt O60934)
inactive: [1] 0.016 | [2] -0.003 | [3] 0.014 | [4] 0.01 | [5] -0.016 | [6] -0.007 | [7] -0.015 | [8] -0.021 | [9] 0.022 | [10] -0.016

NUDT5 (UniProt Q9UKK9)
inactive: [1] 0.059 | [2] -0.008 | [3] -0.047 | [4] -0.05 | [5] -0.047 | [6] -0.007 | [7] -0.002 | [8] 0.006 | [9] -0.014 | [10] -0.042

NDUFS1 isoform 2 (UniProt P28331)
inactive: [1] -0.022 | [2] -0.009 | [3] 0.014 | [4] -0.049 | [5] -0.041 | [6] 0.01 | [7] 0.007 | [8] -0.045 | [9] 0.005 | [10] 0.005

NCKAP1L (UniProt P55160)
Sequence of UniProt P55160 (P55160 whole entry, looked up): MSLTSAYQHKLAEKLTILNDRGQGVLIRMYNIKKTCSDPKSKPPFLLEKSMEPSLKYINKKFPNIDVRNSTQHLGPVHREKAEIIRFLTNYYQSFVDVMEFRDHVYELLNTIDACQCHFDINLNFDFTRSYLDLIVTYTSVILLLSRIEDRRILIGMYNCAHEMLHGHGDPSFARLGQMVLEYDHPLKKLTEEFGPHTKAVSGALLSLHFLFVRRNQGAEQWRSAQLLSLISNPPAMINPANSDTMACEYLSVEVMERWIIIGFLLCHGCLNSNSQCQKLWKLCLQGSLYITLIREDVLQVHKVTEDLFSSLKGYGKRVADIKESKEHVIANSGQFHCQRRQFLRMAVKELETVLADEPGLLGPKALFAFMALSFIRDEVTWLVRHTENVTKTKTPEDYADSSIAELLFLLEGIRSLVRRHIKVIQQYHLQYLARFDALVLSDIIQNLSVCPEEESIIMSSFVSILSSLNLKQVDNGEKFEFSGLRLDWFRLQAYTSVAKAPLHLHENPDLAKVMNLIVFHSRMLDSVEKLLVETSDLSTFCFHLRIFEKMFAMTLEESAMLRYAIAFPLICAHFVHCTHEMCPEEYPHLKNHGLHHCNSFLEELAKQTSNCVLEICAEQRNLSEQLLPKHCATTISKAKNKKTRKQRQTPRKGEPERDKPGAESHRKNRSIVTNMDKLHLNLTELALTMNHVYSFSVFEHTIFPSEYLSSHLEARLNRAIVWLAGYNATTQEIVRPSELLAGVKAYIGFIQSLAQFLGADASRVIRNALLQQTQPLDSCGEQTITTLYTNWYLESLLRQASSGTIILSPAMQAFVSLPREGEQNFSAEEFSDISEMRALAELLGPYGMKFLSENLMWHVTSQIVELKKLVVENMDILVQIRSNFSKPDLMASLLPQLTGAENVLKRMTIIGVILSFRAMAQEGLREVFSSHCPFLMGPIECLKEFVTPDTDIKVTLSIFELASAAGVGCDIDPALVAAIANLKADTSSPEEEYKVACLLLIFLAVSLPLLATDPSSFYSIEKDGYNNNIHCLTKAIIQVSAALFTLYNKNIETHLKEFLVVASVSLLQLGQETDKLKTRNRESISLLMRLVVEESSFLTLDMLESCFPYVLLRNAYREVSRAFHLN
inactive: [1] -0.18 | [2] 0.021 | [3] 0.025 | [4] -0.04 | [5] -0.111 | [6] -0.051 | [7] -0.089 | [8] -0.012 | [9] 0.04 | [10] 0.025

NIPSNAP3A (UniProt Q9UFN0)
inactive: [1] -0.013 | [2] -0.014 | [3] -0.016 | [4] -0.049 | [5] 0.029 | [6] 0.023 | [7] -0.021 | [8] 0.004 | [9] 0.022 | [10] -0.056

NELFA (UniProt Q9H3P2)
inactive: [1] 0 | [2] 0.001 | [3] -0.038 | [4] 0.003 | [5] -0.012 | [6] 0.008 | [7] 0.008 | [8] -0.022 | [9] -0.04 | [10] -0.024

NADK2 (UniProt Q4G0N4)
inactive: [1] -0.017 | [2] -0.006 | [3] 0.005 | [4] -0.03 | [5] -0.02 | [6] -0.007 | [7] 0.008 | [8] 0.024 | [9] 0.023 | [10] 0.042

NFATC2 (UniProt Q13469)
inactive: [1] 0.012 | [2] 0.039 | [3] -0.022 | [4] -0.061 | [5] 0.026 | [6] 0.004 | [7] -0.018 | [8] -0.026 | [9] 0.033 | [10] -0.031

NUP133 (UniProt Q8WUM0)
Sequence of UniProt Q8WUM0 (Q8WUM0 whole entry, looked up): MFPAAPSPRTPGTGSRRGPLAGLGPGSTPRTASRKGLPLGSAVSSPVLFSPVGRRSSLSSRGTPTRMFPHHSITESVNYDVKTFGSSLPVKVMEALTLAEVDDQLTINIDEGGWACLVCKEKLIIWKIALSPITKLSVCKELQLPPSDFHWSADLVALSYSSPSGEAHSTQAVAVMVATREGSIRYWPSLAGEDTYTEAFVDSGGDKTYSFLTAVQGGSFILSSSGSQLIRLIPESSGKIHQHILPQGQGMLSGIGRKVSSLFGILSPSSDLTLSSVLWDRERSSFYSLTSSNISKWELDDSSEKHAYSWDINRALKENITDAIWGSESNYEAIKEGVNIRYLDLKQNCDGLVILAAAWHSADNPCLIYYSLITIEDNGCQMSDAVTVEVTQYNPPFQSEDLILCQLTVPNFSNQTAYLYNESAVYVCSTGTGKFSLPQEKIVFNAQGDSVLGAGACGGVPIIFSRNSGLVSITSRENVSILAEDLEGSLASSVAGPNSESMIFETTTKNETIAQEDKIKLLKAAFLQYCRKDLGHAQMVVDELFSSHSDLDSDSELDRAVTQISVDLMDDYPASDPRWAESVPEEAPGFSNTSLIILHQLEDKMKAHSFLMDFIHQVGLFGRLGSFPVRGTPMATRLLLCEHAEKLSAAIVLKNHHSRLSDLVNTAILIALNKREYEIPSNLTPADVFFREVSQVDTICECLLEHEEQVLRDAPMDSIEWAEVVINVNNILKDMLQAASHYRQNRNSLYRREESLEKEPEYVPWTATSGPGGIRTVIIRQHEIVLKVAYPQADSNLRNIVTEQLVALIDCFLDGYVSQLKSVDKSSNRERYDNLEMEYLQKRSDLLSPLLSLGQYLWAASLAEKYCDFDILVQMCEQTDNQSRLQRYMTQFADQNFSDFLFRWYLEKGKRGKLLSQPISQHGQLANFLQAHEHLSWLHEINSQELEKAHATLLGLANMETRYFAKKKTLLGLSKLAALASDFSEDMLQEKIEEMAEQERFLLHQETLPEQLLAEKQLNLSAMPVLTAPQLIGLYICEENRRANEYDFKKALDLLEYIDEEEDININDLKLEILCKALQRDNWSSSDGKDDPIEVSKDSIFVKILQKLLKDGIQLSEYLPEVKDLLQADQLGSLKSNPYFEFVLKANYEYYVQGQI
inactive: [1] 0.016 | [2] -0.015 | [3] 0.006 | [4] 0.045 | [5] -0.01 | [6] 0.064 | [7] -0.02 | [8] 0.01 | [9] 0.009 | [10] -0.002

NAA35 (UniProt Q5VZE5)
inactive: [1] -0.005 | [2] -0.017 | [3] 0.006 | [4] 0.042 | [5] -0.01 | [6] -0.008 | [7] -0.004 | [8] -0.006 | [9] 0.017 | [10] -0.02

MTFP1 (UniProt Q9UDX5)
Sequence of UniProt Q9UDX5 (Q9UDX5 whole entry, looked up): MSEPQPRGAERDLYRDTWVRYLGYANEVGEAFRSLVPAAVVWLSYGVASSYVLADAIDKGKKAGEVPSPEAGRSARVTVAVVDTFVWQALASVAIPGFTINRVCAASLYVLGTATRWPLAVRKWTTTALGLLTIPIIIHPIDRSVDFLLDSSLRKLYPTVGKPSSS
inactive: [1] 0.097 | [2] -0.065 | [3] -0.017 | [4] 0.079 | [5] -0.058 | [6] 0.018 | [7] 0.009 | [8] -0.011 | [9] -0.048 | [10] -0.001

NOA1 (UniProt Q8NC60)
inactive: [1] -0.024 | [2] -0.025 | [3] 0.002 | [4] 0.034 | [5] 0.005 | [6] -0.064 | [7] -0.02 | [8] 0.002 | [9] -0.001 | [10] 0.02

NUCB2 (UniProt P80303)
inactive: [1] 0.025 | [2] 0.002 | [3] -0.023 | [4] 0.01 | [5] 0.009 | [6] 0.04 | [7] -0.006 | [8] 0 | [9] -0.015 | [10] -0.014

MRPL53 (UniProt Q96EL3)
inactive: [1] 0.041 | [2] -0.018 | [3] 0.062 | [4] -0.047 | [5] 0.016 | [6] -0.047 | [7] 0.011 | [8] 0.042 | [9] 0.044 | [10] 0.011
